# Screening results: PubChem BioAssay, Broad Institute
# Pf Dd2 growth: inhibitors of Plasmodium falciparum Dd2 growth. P. falciparum Dd2 growth, SYBR Green, 72 h; stronger effect = lower value. activity change, % at 10 µM. hit rate 2.3% among 94,000. AID 1159554; in the data active means activity change below about -80%
# C diff growth: inhibitors of Clostridium difficile growth | Clostridium difficile clinical isolate growth, OD600, 24 h; stronger effect = lower value | growth activity, negative = inhibition, % at 16 µg/mL (by protocol) | hit rate 0.25% among 86,000;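 active means mean growth activity at or below -80% and every replicate also at or below -80%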;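 further: 0% = DMSO wells and -100% = levofloxacin 16 µg/mL wells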
# Numbers without * were called inactive; ? = inconclusive; nt = not tested or not shown. The list is not random: actives were taken first. Their share in the collection is about 2.3%.
SMILES,Pf Dd2 growth,C diff growth
C[C@@H]1CCCCO[C@@H](CN(C)S(=O)(=O)c2ccccc2)[C@H](C)CN([C@@H](C)CO)C(=O)c2cc(NC(=O)Nc3ccccc3)ccc2O1,-27.5,nt
C[C@@H]1CN([C@H](C)CO)C(=O)c2cc(NC(=O)C3CCCCC3)ccc2O[C@@H]1CN(C)S(=O)(=O)c1ccc(Cl)cc1,4.9,-4.3
C[C@@H]1CN([C@H](C)CO)C(=O)c2ccccc2-c2ccccc2CO[C@@H]1CN(C)S(=O)(=O)c1ccc(Cl)cc1,-49.4,8.0
COc1ccc(CNC(=O)C[C@H]2C[C@@H]3c4cc(NC(=O)C5CCC5)ccc4O[C@@H]3[C@H](CO)O2)cc1,-28.2,4.0
CO[C@@H]1CN(C)C(=O)c2ccc(NS(C)(=O)=O)cc2OC[C@H](C)N(C(=O)CC2CC2)C[C@@H]1C,5.8,nt
COc1ccc(CN(C)C[C@@H]2Oc3ccc(NS(=O)(=O)c4ccc(C)cc4)cc3C(=O)N([C@H](C)CO)C[C@H]2C)cc1,28.5,5.4
CO[C@H]1CN(C)C(=O)c2ccc(NC(=O)c3cccc(F)c3)cc2OC[C@H](C)N(CC2CC2)C[C@H]1C,-9.2,-1.6
C[C@H](CO)N1C[C@H](C)[C@@H](CN(C)Cc2ccc(C(=O)Nc3ccccc3N)cc2)Oc2ccc(NC(=O)Cc3ccccc3)cc2CC1=O,-83.0*,0.6
CC(C)NC(=O)N1[C@H](CO)[C@H](c2ccccc2)[C@@H]1CNCc1ccccc1,-54.1,1.2
COCC(=O)Nc1ccc2c(c1)OC[C@H](C)N(Cc1ccccc1OC)C[C@@H](C)[C@H](OC)CN(C)C2=O,-64.7,nt
CCCN(C)C[C@H]1OCCCC[C@H](C)Oc2ccc(NS(=O)(=O)c3ccc(C)cc3)cc2C(=O)N([C@@H](C)CO)C[C@@H]1C,-89.6*,3.9
Cc1ccccc1S(=O)(=O)N(C)C[C@@H]1OCc2ccccc2-c2c(n(C)c3ccccc23)C(=O)N([C@@H](C)CO)C[C@@H]1C,-88.9*,nt
CCc1nc(N2[C@H](C#N)[C@H](c3ccccc3-c3ccccc3F)[C@@H]2CO)sc1C,-80.7*,0.9
CCCNC(=O)N1[C@H](C#N)[C@H](c2ccc(-c3ccccc3F)cc2)[C@H]1CO,-87.5*,11.8
C[C@@H]1CN([C@@H](C)CO)C(=O)Cc2cc(NC(=O)c3ccncc3)ccc2O[C@@H]1CN(C)Cc1ccc(C(=O)Nc2ccccc2N)cc1,-85.0*,6.9
CN(C)C(=O)c1ccc(-c2cccc(-c3nc(C(=O)NC4CCCCC4)cc4c3[C@@H](CCO)N([S@](=O)C(C)(C)C)C4)c2)cc1,-73.6,nt
C[C@H](CO)N1C[C@H](C)[C@H](CN(C)Cc2ccc(Oc3ccccc3)cc2)Oc2ccc(NC(=O)Nc3ccc(F)cc3)cc2CC1=O,-8.0,37.2
C[C@@H]1CCCCO[C@@H](CN(C)C(=O)Nc2ccccc2)[C@@H](C)CN([C@@H](C)CO)C(=O)c2cc(NC(=O)Nc3ccc(C(F)(F)F)cc3)ccc2O1,?,-6.9
CCCN(C)C[C@H]1OCCCC[C@H](C)Oc2ccc(NS(=O)(=O)c3ccc(C)cc3)cc2C(=O)N([C@H](C)CO)C[C@H]1C,-85.9*,8.2
C[C@H]1CCCCO[C@H](CN(C)C(=O)Nc2ccc(C(F)(F)F)cc2)[C@@H](C)CN([C@@H](C)CO)C(=O)c2cc(NC(=O)C3CCCCC3)ccc2O1,-84.4*,-7.1
C[C@H]1CN([C@@H](C)CO)C(=O)c2c(c3ccccc3n2C)-c2ccccc2CO[C@@H]1CN(C)S(=O)(=O)c1cccs1,-85.6*,7.5
COCC(=O)N1CCC2(CC1)CN(C(=O)Cc1ccccc1)[C@@H](CO)c1c2c2ccc(OC)cc2n1C,-29.1,-3.3
C[C@H](CO)N1C[C@H](C)[C@@H](CN(C)C(=O)Nc2cccc3ccccc23)OCCCC[C@H](C)Oc2ccc(NC(=O)C3CCCCC3)cc2C1=O,-75.3,-14.5
C[C@H]1CN([C@@H](C)CO)C(=O)c2cccc(NC(=O)CCCCCC(=O)Nc3ccccc3N)c2O[C@H]1CN(C)S(=O)(=O)c1ccc(Cl)cc1,-89.9*,-6.4
COc1ccc2c3c([nH]c2c1)[C@@H](CO)N(Cc1cc(F)ccc1F)CC31CCN(C(=O)CN(C)C)CC1,-85.5*,5.8
SMILES,Pf Dd2 growth,C diff growth
CN1C(=O)c2cc(NC(=O)c3ccc(C(F)(F)F)cc3)ccc2OC[C@@H]2O[C@@H](CC(=O)O)CC[C@H]21,11.6,-1.7
CCCC#Cc1ccc([C@@H]2[C@H]3CN(C(=O)NC4CCCC4)CC(=O)N3[C@H]2CO)cc1,-29.4,1.4
C[C@@H]1CN([C@H](C)CO)C(=O)Cc2cc(NS(=O)(=O)c3cn(C)cn3)ccc2O[C@@H]1CN(C)CC1CC1,-73.9,5.8
C[C@@H]1CCCCO[C@@H](CN(C)S(=O)(=O)c2cccs2)[C@H](C)CN([C@@H](C)CO)C(=O)c2cc(NC(=O)NC3CCCCC3)ccc2O1,-45.3,24.0
COc1ccc2c3c([nH]c2c1)[C@H](CO)N(C(=O)CN(C)C)CC31CN(CC2CCCC2)C1,-77.1,1.2
COc1ccc(S(=O)(=O)N(C)C[C@@H]2Oc3c(NC(=O)CCCCCC(=O)Nc4ccccc4N)cccc3C(=O)N([C@@H](C)CO)C[C@@H]2C)cc1,-66.8,1.3
COc1ccc(S(=O)(=O)N2C[C@H](O)COC[C@H]3O[C@@H](CC(=O)N[C@@H]4CCN(Cc5ccccc5)C4)CC[C@@H]32)cc1,nt,7.5
COCC(=O)N1CC[C@@H]2[C@H]1c1cc(-c3ccc(F)cc3)ccc1N(C)[C@H]2CO,20.1,-8.3
COc1ccc(S(=O)(=O)Nc2cccc3c2O[C@@H](CN(C)Cc2ccc(C(=O)Nc4ccccc4N)cc2)[C@@H](C)CN([C@H](C)CO)C3=O)cc1,-75.7,5.1
C[C@H]1CCCCO[C@H](CN(C)C(=O)Nc2ccc3c(c2)OCO3)[C@@H](C)CN([C@@H](C)CO)C(=O)c2cc(NC(=O)C3CCCCC3)ccc2O1,-88.8*,-3.6
COc1ccc2c3c([nH]c2c1)[C@H](CO)N(Cc1ccncc1)CC31CCN(C(=O)c2cccnc2)CC1,-10.6,9.4
COc1ccc(NC(=O)N(C)C[C@@H]2Oc3ccc(NS(=O)(=O)c4cn(C)cn4)cc3CC(=O)N([C@@H](C)CO)C[C@H]2C)cc1,19.7,1.3
O=C(Nc1ccc2c(c1)OCO2)N[C@@H]1CC[C@H](CCNC(=O)C2CCCC2)O[C@@H]1CO,-7.7,-4.6
C[C@H]1CN([C@@H](C)CO)C(=O)c2cc(NC(=O)CCCCCC(=O)Nc3ccccc3N)ccc2O[C@@H]1CN(C)Cc1ccc2c(c1)OCO2,-74.2,-0.7
COc1cc(CN2CC3(CCN(C(=O)Nc4c(C)noc4C)CC3)c3c([nH]c4cc(OC)ccc34)[C@@H]2CO)cc(OC)c1,-29.6,2.9
Cc1ccccc1S(=O)(=O)N(C)C[C@H]1OCc2ccccc2-c2ccccc2C(=O)N([C@@H](C)CO)C[C@H]1C,-86.6*,1.3
